Measured values from the supplement of paper PMC6411743.
± gives the standard deviation of the averaged measurements. About 6,500 targets were measured; listed, in parts, are those with the largest changes and a random draw of the rest.

Compound: Nc1ncnc2c1ncn2[C@@H]1O[C@H](COP(=O)(O)OP(=O)(O)OP(=O)(O)O)[C@@H](O)[C@H]1O [adenosine triphosphate]
Assay: NP40-soluble protein abundance relative to vehicle (solubility fold change) (ratio); higher = more soluble protein in presence of ATP
Outline: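 Jurkat crude lysate prepared with a Dounce homogeniser was treated at eight concentrations spanning 0.1 to 10 mM, 10 min at room temperature then 3 min at 37 °C. Solubilisation with 0.8% NP40 and benzonase and ultracentrifugation preceded TMT labelling of the supernatant for LC-MS/MS. Fold change against the detergent-processed vehicle was determined per replicate from vsn-normalised intensities, across three independent experiments.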

Q5QPA5|Q9NVS2|Q9NVS2-2 (UniProt Q9NVS2)
NP40-soluble protein abundance (concentration: 1mM): 1.07 ± 0.12 | NP40-soluble protein abundance (concentration: 2mM): 0.926 ± 0.14 | NP40-soluble protein abundance (concentration: 4mM): 0.879 ± 0.17 | NP40-soluble protein abundance (concentration: 6mM): 0.946 ± 0.39 | NP40-soluble protein abundance (concentration: 8mM): 0.887 ± 0.24 | NP40-soluble protein abundance (concentration: 10mM): 0.818 ± 0.2

TYSND1 (UniProt Q2T9J0)
NP40-soluble protein abundance (concentration: 1mM): 0.977 ± 0.047 | NP40-soluble protein abundance (concentration: 2mM): 0.983 ± 0.058 | NP40-soluble protein abundance (concentration: 4mM): 0.995 ± 0.042 | NP40-soluble protein abundance (concentration: 6mM): 0.947 ± 0.013 | NP40-soluble protein abundance (concentration: 8mM): 0.974 ± 0.032 | NP40-soluble protein abundance (concentration: 10mM): 0.96 ± 0.076

URB2 (UniProt Q14146)
Sequence of UniProt Q14146 (Q14146 whole entry): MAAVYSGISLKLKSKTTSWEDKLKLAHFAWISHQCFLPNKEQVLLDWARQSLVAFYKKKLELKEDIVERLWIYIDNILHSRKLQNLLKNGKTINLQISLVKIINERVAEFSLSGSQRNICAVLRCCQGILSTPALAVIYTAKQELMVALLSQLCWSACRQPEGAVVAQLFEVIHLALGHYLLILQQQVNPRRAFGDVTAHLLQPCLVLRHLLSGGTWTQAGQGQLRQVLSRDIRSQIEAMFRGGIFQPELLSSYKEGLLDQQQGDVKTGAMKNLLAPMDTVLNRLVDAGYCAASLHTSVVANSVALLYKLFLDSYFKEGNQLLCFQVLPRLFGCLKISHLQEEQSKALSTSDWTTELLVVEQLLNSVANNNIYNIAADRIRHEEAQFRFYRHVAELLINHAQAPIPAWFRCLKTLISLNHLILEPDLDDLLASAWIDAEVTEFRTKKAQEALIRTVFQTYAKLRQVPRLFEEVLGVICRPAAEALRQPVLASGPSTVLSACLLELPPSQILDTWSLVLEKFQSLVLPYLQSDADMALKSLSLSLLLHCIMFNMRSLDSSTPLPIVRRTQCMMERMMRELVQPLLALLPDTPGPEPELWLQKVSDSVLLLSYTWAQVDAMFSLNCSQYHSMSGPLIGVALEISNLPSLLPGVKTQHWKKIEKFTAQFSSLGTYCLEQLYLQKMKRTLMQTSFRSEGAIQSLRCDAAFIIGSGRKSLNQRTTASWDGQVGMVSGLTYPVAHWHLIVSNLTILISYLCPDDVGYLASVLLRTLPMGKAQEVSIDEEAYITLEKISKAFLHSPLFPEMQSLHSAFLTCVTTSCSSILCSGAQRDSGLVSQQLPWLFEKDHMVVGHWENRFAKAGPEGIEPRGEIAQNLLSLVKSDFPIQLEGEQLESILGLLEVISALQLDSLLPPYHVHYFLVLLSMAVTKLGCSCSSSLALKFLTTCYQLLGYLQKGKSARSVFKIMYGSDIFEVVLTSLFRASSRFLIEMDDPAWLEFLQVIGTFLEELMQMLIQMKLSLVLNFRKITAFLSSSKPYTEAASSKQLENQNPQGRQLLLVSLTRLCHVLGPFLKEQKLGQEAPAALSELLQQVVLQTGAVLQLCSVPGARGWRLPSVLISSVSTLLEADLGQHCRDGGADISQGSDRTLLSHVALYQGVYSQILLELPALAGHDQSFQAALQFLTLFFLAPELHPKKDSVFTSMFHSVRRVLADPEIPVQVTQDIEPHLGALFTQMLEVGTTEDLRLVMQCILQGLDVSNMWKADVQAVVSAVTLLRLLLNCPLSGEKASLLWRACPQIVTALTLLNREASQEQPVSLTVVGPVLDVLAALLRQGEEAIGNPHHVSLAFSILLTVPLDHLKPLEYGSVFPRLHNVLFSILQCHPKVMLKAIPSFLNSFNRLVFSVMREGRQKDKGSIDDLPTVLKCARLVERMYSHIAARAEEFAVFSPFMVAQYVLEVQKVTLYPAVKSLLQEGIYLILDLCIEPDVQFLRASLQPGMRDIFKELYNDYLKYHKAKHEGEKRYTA
NP40-soluble protein abundance (concentration: 1mM): 1.21 ± 0.1 | NP40-soluble protein abundance (concentration: 2mM): 1.36 ± 0.15 | NP40-soluble protein abundance (concentration: 4mM): 1.61 ± 0.058 | NP40-soluble protein abundance (concentration: 6mM): 1.68 ± 0.11 | NP40-soluble protein abundance (concentration: 8mM): 2.04 ± 0.16 | NP40-soluble protein abundance (concentration: 10mM): 2.19 ± 0.46

UBE2V2 (UniProt Q15819)
Sequence of UniProt Q15819 (Q15819 whole entry): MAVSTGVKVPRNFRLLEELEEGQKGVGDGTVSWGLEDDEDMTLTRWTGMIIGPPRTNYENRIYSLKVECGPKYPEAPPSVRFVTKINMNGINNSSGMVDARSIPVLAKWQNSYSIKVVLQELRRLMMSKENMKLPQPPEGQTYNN
NP40-soluble protein abundance (concentration: 1mM): 0.932 ± 0.018 | NP40-soluble protein abundance (concentration: 2mM): 0.904 ± 0.027 | NP40-soluble protein abundance (concentration: 4mM): 0.9 ± 0.045 | NP40-soluble protein abundance (concentration: 6mM): 0.922 ± 0.032 | NP40-soluble protein abundance (concentration: 8mM): 0.885 ± 0.035 | NP40-soluble protein abundance (concentration: 10mM): 0.853 ± 0.028

UniProt Q0VDD8-4
NP40-soluble protein abundance (concentration: 1mM): 0.837 ± 0.098 | NP40-soluble protein abundance (concentration: 2mM): 0.884 ± 0.028 | NP40-soluble protein abundance (concentration: 4mM): 0.9026 ± 0.0016 | NP40-soluble protein abundance (concentration: 6mM): 0.9241 ± 0.0037 | NP40-soluble protein abundance (concentration: 8mM): 0.956 ± 0.13 | NP40-soluble protein abundance (concentration: 10mM): 1.06 ± 0.059

UniProt Q14498|Q14498-2
Sequence of UniProt Q14498 (Q14498 whole entry): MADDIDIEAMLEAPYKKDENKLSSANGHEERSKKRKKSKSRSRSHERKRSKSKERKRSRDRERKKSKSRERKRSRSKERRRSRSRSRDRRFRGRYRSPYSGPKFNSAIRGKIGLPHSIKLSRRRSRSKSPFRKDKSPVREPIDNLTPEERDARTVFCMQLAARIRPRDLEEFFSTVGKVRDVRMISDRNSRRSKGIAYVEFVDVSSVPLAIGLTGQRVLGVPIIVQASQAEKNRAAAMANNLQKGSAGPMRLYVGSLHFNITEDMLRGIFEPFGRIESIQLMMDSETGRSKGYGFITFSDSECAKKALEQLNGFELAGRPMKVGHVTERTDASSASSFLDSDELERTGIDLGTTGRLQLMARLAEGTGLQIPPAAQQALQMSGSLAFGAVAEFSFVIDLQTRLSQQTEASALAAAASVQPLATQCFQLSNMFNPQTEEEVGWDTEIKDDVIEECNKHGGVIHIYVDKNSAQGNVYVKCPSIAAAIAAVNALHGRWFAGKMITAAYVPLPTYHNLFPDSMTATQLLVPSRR
NP40-soluble protein abundance (concentration: 1mM): 1.59 ± 0.14 | NP40-soluble protein abundance (concentration: 2mM): 1.72 ± 0.12 | NP40-soluble protein abundance (concentration: 4mM): 1.84 ± 0.12 | NP40-soluble protein abundance (concentration: 6mM): 1.93 ± 0.13 | NP40-soluble protein abundance (concentration: 8mM): 1.98 ± 0.15 | NP40-soluble protein abundance (concentration: 10mM): 2.02 ± 0.2

UniProt Q7Z5K2|Q7Z5K2-3
Sequence of UniProt Q7Z5K2 (Q7Z5K2 whole entry): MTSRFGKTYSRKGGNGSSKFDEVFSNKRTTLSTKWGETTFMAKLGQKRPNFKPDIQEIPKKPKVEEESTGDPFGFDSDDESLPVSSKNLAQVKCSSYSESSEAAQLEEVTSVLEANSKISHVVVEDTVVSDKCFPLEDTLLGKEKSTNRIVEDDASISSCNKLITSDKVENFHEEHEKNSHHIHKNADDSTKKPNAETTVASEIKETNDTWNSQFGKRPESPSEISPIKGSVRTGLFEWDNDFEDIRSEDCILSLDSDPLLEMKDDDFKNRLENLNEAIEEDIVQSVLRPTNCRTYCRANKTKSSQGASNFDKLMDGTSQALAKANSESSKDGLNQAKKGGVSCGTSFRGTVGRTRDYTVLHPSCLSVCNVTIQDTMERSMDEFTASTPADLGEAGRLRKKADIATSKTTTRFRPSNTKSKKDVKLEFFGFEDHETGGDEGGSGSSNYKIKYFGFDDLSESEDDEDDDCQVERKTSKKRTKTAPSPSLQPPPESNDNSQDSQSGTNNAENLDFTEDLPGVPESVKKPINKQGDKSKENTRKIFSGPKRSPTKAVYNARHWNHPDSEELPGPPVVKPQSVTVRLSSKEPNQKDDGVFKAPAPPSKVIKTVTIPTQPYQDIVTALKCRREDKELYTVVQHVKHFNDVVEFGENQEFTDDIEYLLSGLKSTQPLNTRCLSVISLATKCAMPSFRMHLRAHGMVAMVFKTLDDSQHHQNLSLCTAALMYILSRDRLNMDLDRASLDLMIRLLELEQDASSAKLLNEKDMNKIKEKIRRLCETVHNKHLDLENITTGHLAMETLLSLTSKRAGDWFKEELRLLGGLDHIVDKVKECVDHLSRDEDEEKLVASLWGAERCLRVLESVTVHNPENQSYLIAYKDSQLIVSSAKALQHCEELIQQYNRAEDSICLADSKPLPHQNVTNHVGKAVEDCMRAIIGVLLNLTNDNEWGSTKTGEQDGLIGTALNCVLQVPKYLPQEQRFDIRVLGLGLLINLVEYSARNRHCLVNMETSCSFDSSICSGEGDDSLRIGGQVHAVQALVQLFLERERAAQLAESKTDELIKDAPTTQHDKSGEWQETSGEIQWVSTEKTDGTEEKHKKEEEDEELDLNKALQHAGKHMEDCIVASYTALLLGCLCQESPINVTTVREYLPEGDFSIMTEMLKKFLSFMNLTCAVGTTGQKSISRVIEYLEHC
NP40-soluble protein abundance (concentration: 1mM): 1.02 ± 0.011 | NP40-soluble protein abundance (concentration: 2mM): 0.995 ± 0.018 | NP40-soluble protein abundance (concentration: 4mM): 0.993 ± 0.011 | NP40-soluble protein abundance (concentration: 6mM): 1.01 ± 0.026 | NP40-soluble protein abundance (concentration: 8mM): 1.014 ± 0.0065 | NP40-soluble protein abundance (concentration: 10mM): 0.987 ± 0.029

UniProt Q8NEJ9|Q8NEJ9-2
Sequence of UniProt Q8NEJ9 (Q8NEJ9 whole entry): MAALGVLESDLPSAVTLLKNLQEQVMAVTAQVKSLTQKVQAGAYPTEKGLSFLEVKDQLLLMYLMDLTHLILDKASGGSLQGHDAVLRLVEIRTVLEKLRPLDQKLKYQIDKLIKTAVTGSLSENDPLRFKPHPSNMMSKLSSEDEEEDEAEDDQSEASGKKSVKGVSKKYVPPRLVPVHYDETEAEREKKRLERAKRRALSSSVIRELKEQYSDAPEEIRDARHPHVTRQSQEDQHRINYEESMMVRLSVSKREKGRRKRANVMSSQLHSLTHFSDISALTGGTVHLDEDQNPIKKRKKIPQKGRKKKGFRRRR
NP40-soluble protein abundance (concentration: 1mM): 1.11 ± 0.12 | NP40-soluble protein abundance (concentration: 2mM): 1.13 ± 0.16 | NP40-soluble protein abundance (concentration: 4mM): 1.24 ± 0.064 | NP40-soluble protein abundance (concentration: 6mM): 1.29 ± 0.14 | NP40-soluble protein abundance (concentration: 8mM): 1.32 ± 0.058 | NP40-soluble protein abundance (concentration: 10mM): 1.34 ± 0.19

UniProt Q8NG08|F5H1I4
NP40-soluble protein abundance (concentration: 1mM): 1.05 ± 0.18 | NP40-soluble protein abundance (concentration: 2mM): 1.06 ± 0.12 | NP40-soluble protein abundance (concentration: 4mM): 1.09 ± 0.16 | NP40-soluble protein abundance (concentration: 6mM): 0.955 ± 0.13 | NP40-soluble protein abundance (concentration: 8mM): 0.984 ± 0.066 | NP40-soluble protein abundance (concentration: 10mM): 1.01 ± 0.1

UniProt Q86Y01
Sequence of UniProt Q86Y01 (Q86Y01 whole entry): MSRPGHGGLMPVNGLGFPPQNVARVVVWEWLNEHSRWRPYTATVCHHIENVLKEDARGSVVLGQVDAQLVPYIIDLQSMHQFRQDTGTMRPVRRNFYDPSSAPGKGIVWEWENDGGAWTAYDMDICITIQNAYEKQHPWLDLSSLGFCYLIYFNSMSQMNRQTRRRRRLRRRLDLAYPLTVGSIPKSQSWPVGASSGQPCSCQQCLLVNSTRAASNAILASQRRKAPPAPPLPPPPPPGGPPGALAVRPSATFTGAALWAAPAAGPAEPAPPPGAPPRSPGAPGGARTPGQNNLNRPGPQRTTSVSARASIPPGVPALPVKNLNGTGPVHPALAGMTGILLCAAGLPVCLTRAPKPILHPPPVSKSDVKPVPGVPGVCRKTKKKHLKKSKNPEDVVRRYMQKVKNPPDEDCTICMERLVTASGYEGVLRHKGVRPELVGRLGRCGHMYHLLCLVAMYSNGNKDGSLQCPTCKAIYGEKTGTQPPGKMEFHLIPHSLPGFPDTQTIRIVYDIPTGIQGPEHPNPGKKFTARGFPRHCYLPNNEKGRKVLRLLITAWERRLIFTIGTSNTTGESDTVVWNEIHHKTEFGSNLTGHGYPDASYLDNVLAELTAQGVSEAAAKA
NP40-soluble protein abundance (concentration: 1mM): 0.964 ± 0.033 | NP40-soluble protein abundance (concentration: 2mM): 1.05 ± 0.022 | NP40-soluble protein abundance (concentration: 4mM): 1.12 ± 0.065 | NP40-soluble protein abundance (concentration: 6mM): 1.05 ± 0.088 | NP40-soluble protein abundance (concentration: 8mM): 1.09 ± 0.012 | NP40-soluble protein abundance (concentration: 10mM): 1.15 ± 0.1

PPIG (UniProt Q13427)
NP40-soluble protein abundance (concentration: 1mM): 1.61 ± 0.22 | NP40-soluble protein abundance (concentration: 2mM): 1.69 ± 0.27 | NP40-soluble protein abundance (concentration: 4mM): 1.78 ± 0.32 | NP40-soluble protein abundance (concentration: 6mM): 1.99 ± 0.49 | NP40-soluble protein abundance (concentration: 8mM): 1.85 ± 0.43 | NP40-soluble protein abundance (concentration: 10mM): 1.95 ± 0.46

TOMM20 (UniProt Q15388)
Sequence of UniProt Q15388 (Q15388 whole entry): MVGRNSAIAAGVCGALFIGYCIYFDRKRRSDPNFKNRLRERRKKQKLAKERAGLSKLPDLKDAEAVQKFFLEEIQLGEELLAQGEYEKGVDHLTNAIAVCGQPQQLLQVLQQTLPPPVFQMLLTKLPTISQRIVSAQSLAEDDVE
NP40-soluble protein abundance (concentration: 1mM): 0.921 ± 0.086 | NP40-soluble protein abundance (concentration: 2mM): 0.896 ± 0.044 | NP40-soluble protein abundance (concentration: 4mM): 0.903 ± 0.11 | NP40-soluble protein abundance (concentration: 6mM): 0.886 ± 0.041 | NP40-soluble protein abundance (concentration: 8mM): 0.8947 ± 0.0073 | NP40-soluble protein abundance (concentration: 10mM): 0.803 ± 0.21

UniProt Q13642-1|Q13642-4|Q13642-5
NP40-soluble protein abundance (concentration: 1mM): 0.979 ± 0.17 | NP40-soluble protein abundance (concentration: 2mM): 0.968 ± 0.11 | NP40-soluble protein abundance (concentration: 4mM): 0.956 ± 0.098 | NP40-soluble protein abundance (concentration: 6mM): 0.926 ± 0.091 | NP40-soluble protein abundance (concentration: 8mM): 0.979 ± 0.12 | NP40-soluble protein abundance (concentration: 10mM): 0.983 ± 0.064

ZCCHC7 (UniProt Q8N3Z6)
Sequence of UniProt Q8N3Z6 (Q8N3Z6 whole entry): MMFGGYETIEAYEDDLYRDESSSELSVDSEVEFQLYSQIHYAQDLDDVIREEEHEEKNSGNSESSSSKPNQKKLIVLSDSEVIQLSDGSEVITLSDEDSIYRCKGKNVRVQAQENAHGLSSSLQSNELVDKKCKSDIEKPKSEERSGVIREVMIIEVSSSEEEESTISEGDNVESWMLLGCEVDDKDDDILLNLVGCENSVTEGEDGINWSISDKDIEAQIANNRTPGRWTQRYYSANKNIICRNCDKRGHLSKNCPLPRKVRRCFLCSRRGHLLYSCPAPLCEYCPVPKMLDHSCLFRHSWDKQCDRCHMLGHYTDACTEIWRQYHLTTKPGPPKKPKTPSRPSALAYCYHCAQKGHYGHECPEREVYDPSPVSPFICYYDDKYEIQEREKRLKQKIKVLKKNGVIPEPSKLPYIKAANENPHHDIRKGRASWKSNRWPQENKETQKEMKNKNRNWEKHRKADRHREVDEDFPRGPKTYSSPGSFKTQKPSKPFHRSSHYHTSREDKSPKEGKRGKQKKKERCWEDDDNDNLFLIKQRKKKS
NP40-soluble protein abundance (concentration: 1mM): 1.02 ± 0.19 | NP40-soluble protein abundance (concentration: 2mM): 1.2 ± 0.026 | NP40-soluble protein abundance (concentration: 4mM): 1.34 ± 0.021 | NP40-soluble protein abundance (concentration: 6mM): 1.48 ± 0.018 | NP40-soluble protein abundance (concentration: 8mM): 1.51 ± 0.15 | NP40-soluble protein abundance (concentration: 10mM): 1.79 ± 0.044

UniProt Q2KHT3|Q2KHT3-2
NP40-soluble protein abundance (concentration: 1mM): 1.04 ± 0.045 | NP40-soluble protein abundance (concentration: 2mM): 0.967 ± 0.1 | NP40-soluble protein abundance (concentration: 4mM): 0.963 ± 0.11 | NP40-soluble protein abundance (concentration: 6mM): 0.999 ± 0.093 | NP40-soluble protein abundance (concentration: 8mM): 1.04 ± 0.15 | NP40-soluble protein abundance (concentration: 10mM): 1.02 ± 0.17
